# Measured values from PubChem BioAssay (NCATS).
# Where “and” joins values, the source holds several entries; their conditions need not be identical. Identical values can stand only once. Results filed as inconclusive are left out. Where a call stands in place of a potency, no number is given. Unmarked numbers belong to inactive results. Calls of active or inactive are those of the source. The call rests on the fitted dose curve; in most records, active means well fitted inhibition curve with a large enough effect; inconclusive means small, poorly fitted or top-dose-only effect; inactive means flat fitted curve, though single readings scatter.
# Target: Glutathione peroxidase 1 (Homo sapiens) (UniProt P07203)
# Test: Primary qHTS Assay for Inhibitors of Recombinant Selenoprotein Glutathione Peroxidase 1 (GPX1) (AID 1845191); further: nearly all actives have a fitted effect of over 65% in size
# Conditions: recombinant GPX1, GR-coupled NADPH fluorescence, 15 min; series mostly up to 48.8 µM; activity, negative = inhibition: at the top concentration
# From the text: Assay Provider: Elias S.J. Arner MD PhD.
# Department of Medical Biochemistry and Biophysics
# Karolinska Institutet, Solna, Stockholm, Sweden
# Selenoprotein glutathione peroxidases (GPX), like the ubiquitously expressed GPX1 and the ferroptosis modulator GPX4, enact their antioxidant activities by reducing hydroperoxides using glutathione. […] GPX1 and GPX4 inhibitors have thus shown promise as anti-cancer agents. Existing inhibitors are often promiscuous, or modulate GPX activity only indirectly, so novel direct inhibitors identified through screening against GPX1 and GPX4 could be valuable. Here, we developed optimized glutathione reductase (GR)-coupled GPX assays for the biochemical high-throughput screen (HTS) of almost 12,000 compounds with known mechanisms of action. Initial hits were triaged using a GR counter-screen, assessed for isoform specificity using a separate GPX2 assay, and were assessed for general selenocysteine-targeting activity using a thioredoxin reductase (TXNRD1) assay. With this suite of assays, we identified novel GPX1/GPX2- and GPX4-specific inhibitors and can here present a validated pipeline for future discovery research for selenoprotein-targeting agents.
# SEQUENCE No. (e.g., 1, 2, 3, etc.); […] (e.g., Cells, Incubation, Reagent, etc.); VALUE; DESCRIPTION.
# 1; Reagent 1; 3 uL; GPx1 enzyme or no enzyme control in 1536-well, black, solid Greiner assay plate.
# 2; Compound; 25 nL; Kalypsis pin tool (Wako USA) equipped with a 1536-well pin head.
# 3; Incubation; 30 min; room temperature.
# 4; Reagent 2; 1 uL; 10 nM GPX1, 1 mM GSH, 0.5 mM CHP, 0.5 mM NADPH, 100 nM GR, 0.01% BSA substrate
# 5; Detection; Fluorescence; ViewLux microplate reader, excitation 340 nm and emission 450 nm.
# 6; Incubation; 15 min; room temperature.
# 7; Detection; Fluorescence; ViewLux microplate reader, excitation 340 nm and emission 450 nm.
# NOTES (numbers refer to Sequence numbers above)
# 1. 3 uL of 16.66 nM GPX1 and 0.016% BSA in assay buffer (50 mM Tris-HCl, 2 mM EDTA (pH 7.5), 150 mM NaCl) was added to columns 3-48 of 1536-well assay plates using a BioRAPTR Flying Reagent Dispenser (Let's Go Robotics (LGR), Carlsbad, CA). A no-enzyme control (0.01% BSA in TES assay buffer) was added to columns 1-2.
# 2. 25 nL of test compounds and DMSO controls were added to each well with a pin tool (Kalypsys).
# 3. The assay plates were incubated for 30 minutes at room temperature.
# 4. 1 uL of master mix (500 nM glutathione reductase (GR), 5 mM reduced glutathione (GSH), 2.5 mM NADPH in assay buffer) was added. 1 uL of cumene hydroperoxide (CHP) ([2.5 mM] in 50% EtOH) was then added within 5 minutes to initiate the reaction. Final concentrations were: 10 nM GPX1, 1 mM GSH, 0.5 mM CHP, 0.5 mM NADPH, 100 nM GR, 0.01% BSA.
# 5. Initial fluorescence readout (t=0) at 340/450 nm was measured using a ViewLux multimodal detector (PerkinElmer, Waltham, MA).
# 7. Endpoint fluorescence readout (t=15) at 340/450 nm was measured 15 min after room temperature incubation.
# Potency means the concentration at half of the fitted maximal effect.
# Sequence of Glutathione peroxidase 1 (Homo sapiens) (P07203 whole entry, looked up): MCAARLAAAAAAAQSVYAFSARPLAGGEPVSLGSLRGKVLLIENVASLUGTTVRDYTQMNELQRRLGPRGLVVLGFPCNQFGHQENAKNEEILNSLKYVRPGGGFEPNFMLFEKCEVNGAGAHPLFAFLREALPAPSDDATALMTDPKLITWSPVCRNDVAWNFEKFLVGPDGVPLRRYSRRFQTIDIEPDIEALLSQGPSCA
Compound,outcome,Potency,"activity, negative = inhibition [%]"
CN1CC[C@@H](c2c(O)cc(O)c3c(=O)cc(-c4ccccc4Cl)oc23)[C@@H](O)C1,inactive,,
CC1(C)CCC(c2ccc(Cl)cc2)=C(CN2CCN(c3ccc(C(=O)NS(=O)(=O)c4ccc(N[C@H](CCN5CCOCC5)CSc5ccccc5)c(S(=O)(=O)C(F)(F)F)c4)cc3)CC2)C1,,inactive,
Cn1c(=O)n(-c2ccc(C(C)(C)C#N)cc2)c2c3cc(-c4cnc5ccccc5c4)ccc3ncc21,,inactive,
COc1cc2ncn(-c3cc(OCc4ccccc4C(F)(F)F)c(C(N)=O)s3)c2cc1OC,inactive,,
O=C(CCCCCCNC(=O)c1cnc(N(c2ccccc2)c2ccccc2)nc1)NO,,inactive,
CN(C)c1nc(Cc2ccc(NC(=O)c3ccc4ccccc4c3)cc2)nc(Cl)c1CC(=O)O,,,-10.8
COC(=O)C[C@](O)(CCCC(C)(C)O)C(=O)O[C@@H]1C(OC)=C[C@]23CCCN2CCc2cc4c(cc2[C@H]13)OCO4,inactive,,
Cc1cc(Nc2cc(N3CCN(C)CC3)nc(Sc3ccc(NC(=O)C4CC4)cc3)n2)n[nH]1,inactive,,
CC(C)c1ccc(Cn2ccc3c4c(N)nc(NC5CC5)nc4ccc32)cc1,inactive,,
COCCOc1ccc2c(c1)ncn2-c1ccc2cccc(N3CCC(N)CC3)c2n1,,inactive,
O=C(Cc1ccc(-c2ccc(OCCN3CCOCC3)cc2)cn1)NCc1ccccc1,,inactive,
c1ccc2c(CCNc3ccc(Nc4ccncc4)cc3)c[nH]c2c1,,inactive,
CN(C)CCCN=c1c2ccccc2n(C)c2[nH]c(=O)n(C)c(=O)c12,inactive,,
Cc1nc2cnc3ccc(C#Cc4cccnc4)cc3c2n1-c1ccc(C(C)(C)C#N)cc1,inactive,,
C[C@@H](Oc1cc(-c2cnn(C3CCNCC3)c2)cnc1N)c1c(Cl)ccc(F)c1Cl,,inactive,
C[C@@H]1CN(CC(=O)Nc2ccc3c(c2)Cc2cccc(-c4cc(=O)cc(N5CCOCC5)o4)c2S3)C[C@H](C)O1,inactive,,
COc1ccc2c(OCc3nnc4ccc(-c5ccccc5)nn34)ccnc2c1,,,2.51
COc1ccc2c(c1)CC[C@@H](CN(C)CC(=O)O)[C@H]2c1ccccc1,,inactive,
Cn1c(CNc2ccc(C(=N)N)cc2)nc2cc(C(=O)N(CCC(=O)O)c3ccccn3)ccc21,,,-20.6
C=C1C(=CC=C2CCC[C@]3(C)[C@@H]([C@H](C)C=C[C@H](C)C(C)C)CC[C@@H]23)C[C@@H](O)C[C@@H]1O,inactive,,

Compound,outcome,Potency,"activity, negative = inhibition [%]"
O=C(O)Cn1nnc(-c2cc(N3CCC(Oc4cc(F)ccc4Br)CC3)no2)n1,inactive,,
NC(=O)c1cccc2cn(-c3ccc([C@@H]4CCCNC4)cc3)nc12,,18.3 µM (active) and 22.7 µM (active),
COc1cccc2c(NCc3ccccc3)nc(-n3c(N)nc4ccccc43)nc12,inactive,,
O=C(NC1CCNCC1)c1[nH]ncc1NC(=O)c1c(Cl)cccc1Cl,inactive,,
COc1cc(C(=O)N2CCC(N3CCN(C)CC3)CC2)ccc1Nc1ncc2c(n1)N(C)c1ccccc1C(=O)N2C,,inactive,
CC[C@@H]1C(=O)N(C)c2cnc(Nc3ccc(C(=O)NC4CCN(C)CC4)cc3OC)nc2N1C1CCCC1,,,-1.54
COc1ccc(F)c(F)c1C(=O)c1cnc(NC2CCN(S(C)(=O)=O)CC2)nc1N,,inactive,
CNC(=O)c1ccc(N2C(=S)N(c3cnc(C#N)c(C(F)(F)F)c3)C(=O)C23CCC3)cc1F,inactive,,
CC(=O)c1c(C)c2cnc(Nc3ccc(N4CCNCC4)cn3)nc2n(C2CCCC2)c1=O,,inactive,
COC(=O)c1ccc2c(C(=Nc3ccc(N(C)C(=O)CN4CCN(C)CC4)cc3)c3ccccc3)c(O)[nH]c2c1,,inactive,
Cc1cc(CN2CCN(c3c(Br)cnc4nc(-c5ccc(N6CCN(C)CC6)cc5)[nH]c34)CC2)no1,,11.4 µM (active) and 12.9 µM (active),
CCCNC(=O)Nc1ccc(Oc2ncnc3cc(OC)c(OC)cc23)cc1Cl,,,-8.05
O=c1c2ccccc2nc2n1CCc1c-2[nH]c2ccccc12,,,3.53
Cn1cc(-c2[nH]c3cc(NC(=O)[C@H](N)C4CCCCC4)cc4c3c2C=NNC4=O)cn1,,inactive,
CCS(=O)(=O)c1cccc(-c2cc(C(=O)NC3CCN(C)CC3)c(C)c3[nH]c4ncc(C)cc4c23)c1,,,-1.81
Cc1ccc(C(=O)Nc2ccc(CN3CCN(C)CC3)c(C(F)(F)F)c2)cc1C#Cc1cnc2cccnn12,,inactive,
CCN1CCN(Cc2ccc(-c3cc4c(N[C@H](C)c5ccccc5)ncnc4[nH]3)cc2)CC1,inactive,,
O=C(c1cncc(Br)c1)N1CCC(N2CCCC2)CC1,inactive,,
CN(c1ncccc1CNc1nc(Nc2ccc3c(c2)CC(=O)N3)ncc1C(F)(F)F)S(C)(=O)=O,inactive,,
CN[C@H]1CCc2cc(OC)c(OC)c(OC)c2-c2ccc(OC)c(=O)cc21,inactive,,
